PubChem BioAssay (NCI)
Several values for one entry are separate records, joined by “and”; a condition that tells them apart may be missing. Identical values can stand only once. Compounds without any hit were thinned out: in the full panel of roughly 83,000, 20% have a hit.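 Compound tested at a single concentration for 48 hours in 96-well plates; a percent growth value below 10 was scored as active.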 Activity calls are given as the source filed them.

Each molecule was assayed on MDA-MB-468 breast (assay: NCI-60 one-dose screen, 48 h (100 = growth as untreated, 0 = no growth, -100 = all killed)). Settings: 10 µM unless noted.
`O=C(COc1ccc(-c2nc3ccccc3[nH]2)cc1)N=Nc1c(O)[nH]c2ccc(Cl)cc12` was tested, and the growth was 89.7% (inactive). With `CC(=O)Cc1cc(-c2cc(CC(C)=O)[nH]n2)n[nH]1` the growth was 103% (inactive). In the case of `O=C1C[C@@H]2/C(=C(O)\C=C\c3ccccc3)C(=O)C=C[C@@H]2O1`, the growth was -76.9% (active). For `O=C(O)C(Cc1ccccc1)C(=O)O`, the growth was 82.4% (inactive). In the case of `COc1c(Cl)cc(Cl)cc1Cl`, the growth was 110% (inactive). For `CCC(CC)N1C(=O)/C(=c2\sc3n(c2=O)C2C(NN=3)N(CC)C(=O)N2CC)c2ccccc21` (configuration not stated), the growth was 42.8% (inactive). With `Cc1c(C)c2c(c(C)c1OC(=O)CCC(=O)[O-])CCC(C)(CCCCCCCCCCC[P+](c1ccccc1)(c1ccccc1)c1ccccc1)O2` (configuration not stated) the growth was -70.4% (active). In the case of `COc1ccc2nc3cc(Cl)ccc3c(N3CCN(c4nccc(NCc5ccccc5)n4)CC3)c2c1`, the growth was 15% (inactive). For `COC(=O)c1cc(=O)nc(N/N=C/c2ccccc2O)s1`, the growth was 98% (inactive). For `C=C1C(=O)O[C@H]2[C@H]1CC/C(COC(=O)CCCCC(=O)OC/C1=C/CC[C@@]3(C)O[C@H]3[C@H]3OC(=O)C(=C)[C@@H]3CC1)=C\CC[C@@]1(C)O[C@@H]21`, the growth was 45.5% (inactive). With `O=C1c2cc(S(=O)(=O)O)ccc2C(=O)c2c1cccc2[N+](=O)[O-]` the growth was 114% (inactive). `O=C(Cn1ccnc1)Nc1ccc(-c2nc3ccccc3s2)cc1` was tested, and the growth was 0.748% (active). With `CCN(Cc1ccccc1)c1ccc(C=O)cc1` the growth was 62.9% (inactive). With `Cc1ccc(-n2cc(/C=C/C(=O)c3ccc(S(C)(=O)=O)cc3)c(-c3ccc(S(C)(=O)=O)cc3)n2)cc1` the growth was 106% (inactive). With `O=C1Nc2c(ccc(Cl)c2Cl)/C1=C/c1ccc(O)cc1` the growth was 62% (inactive). In the case of `CC(C)(C)C(CCc1ccc(Cl)cc1)N1CCN(C2CCCCC2)CC1` (configuration not stated), the growth was 58.3% (inactive). For `Brc1ccc(-c2cnc3nonc3n2)cc1`, the growth was 50.1% (inactive). For `[2H]c1cc2c(c([2H])c1F)/C(=C/c1[nH]c(C)c(C(=O)NCCN(CC)CC)c1C)C(=O)N2`, the growth was 118% (inactive). In the case of `CC(C)Sc1ncnc2nc[nH]c12`, the growth was 109% (inactive). For `CCOC(=O)c1c(N)c(C#N)cn1Cc1ccc(Cl)cc1Cl`, the growth was 45.2% (inactive). For `CCN1Cc2c(/C=C/c3ccccc3)nc3ccc(OC)cc3c2N(c2cccc(Cl)c2)C1`, the growth was 48.3% (inactive). With `CC(=O)OCC1OC(OC2C(COC(C)=O)OC(OCCC[S-])C(OC(C)=O)C2OC(C)=O)C(OC(C)=O)C(OC(C)=O)C1OC(C)=O.[Au+].c1ccc(CN2[CH-]N(Cc3ccccc3)C(c3ccccc3)=C2c2ccccc2)cc1` (configuration not stated) the growth was 10.2% (inactive). For `CC1=C(/C=C/C(C)=C/C=C/C(C)=C/C(=O)O)C(C)(C)CCC1`, the growth was 99.9% (inactive) and 110% (inactive). `Fc1ccc2[nH]c3c(NCCCN4CCOCC4)ncnc3c2c1` was tested, and the growth was 73.2% (inactive). `O=C(O)c1ccc2c(c1)C(=O)N(Cc1ccccc1)C2=O` was tested, and the growth was 96.2% (inactive). For `C=C(C)[C@@H]1CC[C@]2(COCCCNCCCN)CC[C@]3(C)[C@H](CC[C@@H]4[C@@]5(C)CC[C@H](O)C(C)(C)[C@@H]5CC[C@]43C)[C@@H]12`, the growth was -81.6% (active). For `CS(=O)(=O)OCC(COS(C)(=O)=O)C(c1ccccc1)c1ccccc1`, the growth was 102% (inactive).
